Bioassay records from PubChem BioAssay.
D1 antag – human D1 dopamine receptor antagonism; P21728; HEK293 TREx D1 cells, calcium flux, dopamine EC80; stronger effect = lower value; activity change, negative = inhibition, % at 10 µM; actives 3.2% (n = 360,000); AID 504652; in the data active = activity change below about -30%; note: % is set by controls: 0 for no effect and ±100 for the full control effect
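Compound effects on dopamine-evoked calcium signalling were measured in tetracycline-induced HEK293 Trex D1 cells. Dopamine at EC80 followed a 180 s compound pre-read, and fluorescence was tracked kinetically for 180 s more.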
D1 agonist – agonists of human D1 dopamine receptor; P21728; HEK293 T-REx D1 cells, calcium flux, agonist mode; activation, % at 2 µM; actives 1% (n = 360,000); AID 504660; note: 0% is about no effect
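Tetracycline-induced HEK293 TREx D1 cells, force-coupled to calcium signalling, were dye-loaded with a no-wash calcium kit. Compound was pin-added after a 10 s baseline. Fluorescence was read kinetically at 1 cycle/s for 180 s, with calcium rises flagged as agonism.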
TRHR agonist – TRH receptor (human) agonism; P34981; TRHR cells, calcium flux fluo-8, FDSS agonist mode; activation, % at 2 µM; actives 0.18% (n = 360,000); AID 493084; note: 0% is about no effect
Target sequence (P34981 whole entry, looked up): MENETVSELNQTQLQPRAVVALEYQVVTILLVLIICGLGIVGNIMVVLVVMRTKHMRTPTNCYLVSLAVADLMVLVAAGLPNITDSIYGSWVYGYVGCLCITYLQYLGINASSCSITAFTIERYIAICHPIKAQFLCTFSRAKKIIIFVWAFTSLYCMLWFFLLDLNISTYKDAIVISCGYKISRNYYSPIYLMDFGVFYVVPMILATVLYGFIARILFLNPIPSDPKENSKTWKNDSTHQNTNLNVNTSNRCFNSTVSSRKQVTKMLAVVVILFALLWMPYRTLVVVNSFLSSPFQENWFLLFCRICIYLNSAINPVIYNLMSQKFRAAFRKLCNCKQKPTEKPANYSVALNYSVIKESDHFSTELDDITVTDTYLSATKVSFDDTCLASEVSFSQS
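Steps: seed TRHR cells overnight; add fluo-8 no-wash Ca dye, RT 30 min–1.5 h; record 10 s baseline; pin-transfer compounds; monitor fluorescence 1 cycle/s for the agonist window. Calcium increases flag candidate agonists.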
D1 PAM – enhances dopamine response at the human D1 receptor. P21728. HEK293 TREx D1 cells, calcium flux, dopamine EC20 potentiation. potentiation, % at 10 µM. actives 0.036% (n = 360,000). AID 504651; in the data active = potentiation above about 30%; note: 0% is about no effect
TRHR PAM – allosteric enhancers of human TRH receptor; enhancement, % at 2 µM; TRHR cells, fluo-8 calcium fluorescence, EC20 TRH enhancement; P34981; AID 493056; actives 0.66% (n = 360,000); in the data active = enhancement above about 30%; note: 0% is about no effect
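Enhancer read-out: after compound pinning and an initial kinetic agonist-mode read, an EC20 of TRH (10 nM final) was injected and fluo-8 calcium signal (Ex 480/Em 530) followed at 1 s/cycle for 100 cycles in TRHR-expressing cells.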
Epigenetic derep – derepresses silenced GFP reporter in murine cells | AID 1865 | Potency, µM (titrated, usually from 53.9 µM), inactives show at the highest dose GFP activation, actives largely listed as activators | murine LDR cells, GFP reporter derepression, 30 h | actives 0.2% (n = 280,000); active = well fitted activation curve with a large enough effect; note: potency is the fitted concentration of half-maximal effect; % of control where 0% means no effect; nearly all actives have a fitted effect of over 60% in size
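Reporter derepression read as number of fluorescent GFP-positive objects, 20-120 um in size, counted by laser-scanning cytometer. Mouse LDR line with an epigenetically silenced CMV-GFP locus; compound incubation 30 h, 37 C.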
An asterisk follows results filed as active; ? = inconclusive; . = no result given; [ ] = remark or other dose. A selection: hits, their analogues and other compounds. The true share with any hit is near 4.6%. Cut-off read from the data, not from the text of the source, unless noted: active = activation above about 30%; inactive = the rest.

SMILES | D1 antag | D1 agonist | TRHR agonist | D1 PAM | TRHR PAM | Epigenetic derep
O=C(Cc1ccccc1)Nc1sc2c(c1C(=O)Nc1ccccc1Cl)CCCCC2 | 17 | -1 | 0 | 1 | 33* | -1%
c1cncc(CNc2ncnc3ccc(-c4ccco4)cc23)c1 | -77* | 0 | 0 | -10 | -5 | .
Cc1cccc(NC(=O)Cc2noc3ccccc23)c1 | -6 | 13 | -1 | -8 | 3 | 5%
CCSc1nnc(NC(=O)C2C3C=CC(C3)C2C(=O)O)s1 (centres undefined) | -46* | 3 | 1 | -10 | 6 | 1%
O=C(Cn1c(-c2cccs2)cc2ccccc21)NCCCN1CCN(c2ccccc2F)CC1 | -62* | 1 | 0 | -5 | 1 | 0%
CCOc1ccc(OCc2cccc(C(=O)Nc3ccc(CN4CCCCC4)cc3)c2)cc1 | -30* | 38* | 3 | -9 | -2 | 2%
COC(=O)[C@@H]1C[C@@]2(O)[C@H](O)[C@H](O)[C@H](O)C[C@H]2N1CC1CC1 | -15 | 5 | 0 | 4 | -1 | 5%
CC(=O)N1CCc2cc(Br)cc(S(=O)(=O)CCC(=O)N3CCN(c4ccccc4Cl)CC3)c21 | -6 | 0 | 0 | 0 | -2 | 0%
Cc1ccc(Cl)c(OCCN2CCc3ccccc3C2)c1 | -40* | 0 | 0 | -22 | -4 | .
CCC(CO)N=CC1=C(O)CC(c2ccccc2)CC1=O (centres undefined) | 11 | -2 | 0 | -3 | 32* | .
COc1ccc(CNC(=O)c2ccc3c(c2)N(Cc2cccc(Cl)c2)C(=O)c2ccccc2S3)c(OC)c1 | -28 | 1 | 1 | -2 | -6 | 2%
COc1ccc(C)cc1NS(=O)(=O)c1ccc2c3c(cccc13)C(=O)N2 | -2 | 9 | -1 | -2 | -8 | 1%
CCN(CC)c1ccc(C=Nc2ccc(OC)c(S(=O)(=O)N3CCOCC3)c2)c(O)c1 | -33* | 1 | -3 | -8 | 2 | .
Cc1ccc(C2CC(=O)N(Cc3ccc(F)cc3)c3c2c(C)nn3-c2nc(C)cc(C)n2)cc1 (centres undefined) | -6 | 0 | 0 | 1 | -1 | 2%
Cc1nnc(SCc2ccc(F)cc2)s1 | 8 | 1 | 0 | 6 | 2 | 5%
Cc1ccc(S(=O)(=O)Nc2cc(-c3ccccc3)nn2C)cc1 | 9 | 1 | 0 | -2 | 1 | 1%
CCOc1cccc2sc(N3CCN(C(=O)C(C)(C)C)CC3)nc12 | . | -1 | 0 | -1 | -6 | 0%
COc1ccccc1CNC(=O)CCC(=O)N1Cc2ccccc2Oc2ncccc21 | 8 | 6 | 0 | -3 | -2 | 0%
CCOC(=O)c1c(C)[nH]c(C(=O)OCC(=O)Nc2ccccc2)c1C | -73* | 26 | 0 | -12 | 6 | .
Cc1cc(C)cc(OCC(=O)NCC2(N(C)C)CCCCC2)c1 | -4 | 5 | 1 | 2 | -2 | 0%
CC(=O)Nc1cc(C(=O)N2CCOCC2)ccc1S(=O)(=O)c1ccc(C)cc1 | -31* | 1 | 0 | 2 | 1 | 0%
Fc1ccc(C(NCCc2ccc(Cl)cc2)c2nnc(-c3ccccc3Cl)o2)cc1 (centres undefined) | -3 | 25 | 3 | 1 | -4 | 2%
COc1cccc(NC(=O)c2sc3nc(C)c(C(=O)Nc4ccc(C)cc4C)c(-c4ccco4)c3c2N)c1 | -11 | 36* | 8 | -1 | 4 | 1%
COc1cc(CNCc2ccncc2)cc(Br)c1OCc1ccccc1F | -31* | 10 | -1 | -5 | 4 | -1%
COc1ccc(C(=O)N(C)CC2CCN(CCc3cccc(C(F)(F)F)c3)CC2)cc1C | -49* | 11 | -1 | -2 | 1 | .
SMILES | D1 antag | D1 agonist | TRHR agonist | D1 PAM | TRHR PAM | Epigenetic derep
CN(c1ccccc1)S(=O)(=O)c1cccc(C(=O)NCCCN2CCCC2=O)c1 | -15 | 2 | 0 | -2 | 2 | .
CCN(Cc1ccccc1)S(=O)(=O)c1ccc(N2CCCCS2(=O)=O)cc1 | -31* | 12 | 0 | 1 | -6 | 3%
Cc1cc(C)n(CC(O)COc2ccc(C(C)C)c(C)c2)n1 (centres undefined) | 11 | 5 | -3 | 3 | 34* | .
O=C(Cc1ccccc1[N+](=O)[O-])OCC(=O)c1c[nH]c2ccccc12 | -38* | 2 | 0 | -5 | 1 | .
Cc1ccccc1CN1C(=O)c2ccccc2S(=O)c2ccc(C(=O)NCc3ccco3)cc21 (centres undefined) | -18 | 3 | 0 | -1 | -2 | 0%
NC(=O)COC(=O)CN1C(=O)C2CCCCC2C1=O (centres undefined) | 7 | 0 | 1 | 3 | -1 | -1%
COc1ccc(Br)cc1CN(C)CC(=O)Nc1cc(Cl)ccc1Cl | -31* | 6 | 1 | 2 | 0 | -1%
CCC(CC)C(=O)Nc1ccccc1C(=O)OCc1cc(=O)n2nc(C3CCCCC3)sc2n1 | -4 | -2 | -1 | 1 | -3 | -3%
Cc1ccc(O)c(NC(=O)CSc2n[nH]c(C)c2[N+](=O)[O-])c1 | -34* | 16 | 0 | -7 | 0 | -1%
CCOc1ccc(NC(=O)CCc2nc3cccnc3n2-c2ccccc2)cc1 | 5 | 1 | -2 | -5 | -1 | 3%
COCCNC(=O)CSc1cn(CC(=O)N2CCCCCC2)c2ccccc12 | 3 | 0 | 0 | -3 | -1 | -1%
Cc1ccc(Cl)cc1NC(=O)C(C)n1nc(-c2ccccc2)ccc1=O (centres undefined) | 17 | 2 | 0 | 4 | -3 | 0%
COc1ccc(C2=Nc3ccccc3N(CC(=O)Nc3cccc(C(C)=O)c3)C(=O)C2)cc1 | -3 | 13 | -1 | -4 | 8 | 0%
O=C(OCCN1C(=O)c2ccccc2C1=O)c1cc(S(=O)(=O)N2CCOCC2)ccc1Cl | -21 | 1 | 0 | -2 | -2 | -1%
COC(=O)c1scc(-c2ccc(C)cc2)c1S(=O)(=O)Nc1ccc(OC(F)(F)F)cc1 | -31* | 2 | 1 | -8 | 0 | 1%
CC(C)Oc1ccc(C(CCNCc2ccc(O)cc2)c2ccccc2)cc1 (centres undefined) | 7 | 39* | 2 | -6 | 3 | .
Cn1c(=O)n(CC#N)c2ccccc21 | 5 | 3 | 0 | -3 | 1 | 0%
Cc1[nH]c2ccccc2c1SCCNC(=O)c1ccc(F)cc1 | -34* | 0 | 0 | -1 | -5 | 0%
CC(CC12CC3CC(CC(C3)C1)C2)NCc1ccccc1O (centres undefined) | -1 | 16 | 1 | -13 | 7 | .
COc1ccc(Cn2c(N)c(C#N)c3nc4ccccc4nc32)cc1 | 0 | 13 | 0 | -1 | -3 | ?
